Some test systems named below: SR leukemia; RPMI-8226 leukemia; OVCAR-8 ovarian; OVCAR-5 ovarian; OVCAR-4 ovarian; SK-OV-3 ovarian; IGROV1 ovarian; OVCAR-3 ovarian; HS 578T breast; NCI/ADR-RES ovarian; T-47D breast; BT-549 breast; SW-620 colon; MCF7 breast; HCT-116 colon; HCC-2998 colon; KM12 colon; MDA-MB-468 breast; MDA-MB-435 melanoma.
What all share (test): NCI-60 one-dose screen, 48 h (100 = growth as untreated, 0 = no growth, -100 = all killed)
Holding throughout (details): 10 µM unless noted

About 83,000 compounds went through this panel and 20% of them were active in at least one assay; those are over-represented in the sample as a whole.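 Growth was measured after 48 h exposure to one concentration of compound in 96-well plates. Values under 10 count as active.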 Values without a mark were called inactive. Active and inactive are the calls of the source.

With `COc1ccc2oc3c4[nH]c5ccccc5c4c4c(c3c2c1)C(=O)N(C(=O)OC(C)(C)C)C4=O`, the growth is -5.86% (active) in the assay with SR leukemia; -10.4% (active) in the assay with RPMI-8226 leukemia; -20.1% (active) in the assay on OVCAR-8 ovarian; 6.78% (active) in the assay with OVCAR-5 ovarian; -6.75% (active) in the assay with OVCAR-4 ovarian; -25.3% (active) in the assay with SK-OV-3 ovarian. Also, the growth with IGROV1 ovarian was -1.25% (active); with OVCAR-3 ovarian it was -33.7% (active); with HS 578T breast it was -1.85% (active); with NCI/ADR-RES ovarian, -17.9% (active); in the assay on T-47D breast it was -7.22% (active); with BT-549 breast, -44.2% (active). The growth is 6.81% (active) in the assay on SW-620 colon; -25.9% (active) with MCF7 breast; 1.65% (active) in the assay with HCT-116 colon; 23.2% in the assay on HCC-2998 colon; -18.9% (active) in the assay on KM12 colon; -22.9% (active) in the assay with MDA-MB-468 breast.
As for `O=C(/C=C/Nc1ccc2oc(=O)ccc2c1)c1cc2cc(Br)ccc2oc1=O`, the growth in the assay on SR leukemia was 99.2%; in the assay with RPMI-8226 leukemia it was 103%; with OVCAR-8 ovarian it was 104%; in the assay on OVCAR-5 ovarian, 108%; in the assay with OVCAR-4 ovarian, 102%; in the assay with SK-OV-3 ovarian, 99.8%. Further, the growth is 105% in the assay with IGROV1 ovarian; 122% in the assay with OVCAR-3 ovarian; 92.6% with HS 578T breast; 109% with NCI/ADR-RES ovarian; 94.4% in the assay on T-47D breast; 87.9% in the assay on BT-549 breast. Besides, the growth in the assay with MDA-MB-435 melanoma was 103%; with SW-620 colon it was 105%; with HCT-116 colon, 101%; in the assay with HCC-2998 colon, 113%; in the assay with KM12 colon, 111%; in the assay with MDA-MB-468 breast, 98.9%.
For the molecule `O=C(c1ccc(OCCN2CCOCC2)cc1)C1[C@H](c2ccc(Cl)cc2)[C@@H](c2ccccc2)NC12C(=O)Nc1ccc(Cl)cc12` (some centres undefined), the growth was -46.3% (active) in the assay on SR leukemia; 15.5% in the assay on RPMI-8226 leukemia; 39% in the assay on OVCAR-8 ovarian; 50.5% in the assay with OVCAR-5 ovarian; 48.3% in the assay on OVCAR-4 ovarian; 50.1% in the assay on SK-OV-3 ovarian. Further, the growth in the assay with IGROV1 ovarian is 24%; in the assay with OVCAR-3 ovarian, 40.4%; in the assay on HS 578T breast, 59.1%; in the assay with NCI/ADR-RES ovarian, 24.5%; in the assay on T-47D breast, 34.6%; in the assay with BT-549 breast, 57.1%. In addition, the growth is 41.5% in the assay with SW-620 colon; 4.28% (active) with MCF7 breast; 11.5% in the assay with HCT-116 colon; -30% (active) in the assay on HCC-2998 colon; 16.4% in the assay on KM12 colon; -7.83% (active) in the assay with MDA-MB-468 breast.
On to `COc1ccc2c(c1)c(-c1cc3nc(-c4cn(C)c5ncccc45)cc(N)n3n1)cn2C`, for which the growth in the assay with SR leukemia was -19.3% (active); in the assay with RPMI-8226 leukemia, -20.6% (active); in the assay with OVCAR-8 ovarian it was -41.5% (active); in the assay on OVCAR-5 ovarian it was -7.9% (active); in the assay on OVCAR-4 ovarian, -5.11% (active); with SK-OV-3 ovarian, -57% (active). Also, the growth with IGROV1 ovarian was -58.1% (active); with OVCAR-3 ovarian, -12.4% (active); in the assay on HS 578T breast, -26.8% (active); in the assay with NCI/ADR-RES ovarian it was 9.49% (active); with T-47D breast, -48.5% (active); with BT-549 breast, -84.7% (active). The growth in the assay on MDA-MB-435 melanoma was -62.4% (active); with SW-620 colon, -70.4% (active); in the assay on HCT-116 colon, -89% (active); in the assay with HCC-2998 colon, -100% (active); with KM12 colon it was -69.3% (active); in the assay on MDA-MB-468 breast it was -89.6% (active).
With `Cc1sc2c(c1C)C(c1ccc(Cl)cc1)=N[C@@H](CC(=O)NCCCCCNC(=O)COc1ccc(C3CCC(=O)NC3=O)cc1)c1nnc(C)n1-2` (some centres undefined), the growth is 37.5% in the assay on SR leukemia; -3.88% (active) in the assay on RPMI-8226 leukemia; 16.2% in the assay with OVCAR-8 ovarian; 27.8% in the assay on OVCAR-5 ovarian; 22.8% in the assay with OVCAR-4 ovarian; -16.9% (active) in the assay on SK-OV-3 ovarian. The growth in the assay on IGROV1 ovarian was 21.8%; with OVCAR-3 ovarian, 44.7%; in the assay with HS 578T breast it was 25%; in the assay with NCI/ADR-RES ovarian, 97.3%; in the assay on T-47D breast it was -10.6% (active); with BT-549 breast it was -0.134% (active). Also, the growth in the assay on MDA-MB-435 melanoma was 20.3%; with SW-620 colon, 23.1%; in the assay on HCT-116 colon, 20%; with HCC-2998 colon it was -10.8% (active); in the assay on KM12 colon it was 13.9%; in the assay on MDA-MB-468 breast it was -20.8% (active).
In the case of `COc1c(F)ccc(C(=O)Nc2ccc3nc(NC(=O)C4CCCN(S(=O)(=O)c5ccc(Br)c(F)c5)C4)sc3c2)c1F` (centres undefined), the growth in the assay with SR leukemia was 47.2%; in the assay with RPMI-8226 leukemia, 52%; in the assay with OVCAR-8 ovarian, 98.1%; in the assay on OVCAR-5 ovarian it was 102%; with OVCAR-4 ovarian, 75.4%; in the assay with SK-OV-3 ovarian it was 102%. Also, the growth in the assay with IGROV1 ovarian was 82.2%; in the assay with OVCAR-3 ovarian, 96.8%; with HS 578T breast, 72.8%; in the assay on NCI/ADR-RES ovarian it was 83.4%; in the assay on T-47D breast, 67.5%; in the assay on BT-549 breast it was 77%. Further, the growth is 92.3% with MDA-MB-435 melanoma; 96.5% in the assay with SW-620 colon; 62.7% with HCT-116 colon; 109% in the assay on HCC-2998 colon; 79.2% with KM12 colon; 92% in the assay with MDA-MB-468 breast.
As to `COc1ccc(-c2ccc(SCC(=O)NCCc3ccc(S(N)(=O)=O)cc3)nn2)cc1`, the growth with SR leukemia was 63.9%; with RPMI-8226 leukemia it was 49.6%; in the assay with OVCAR-8 ovarian, 88.8%; in the assay on OVCAR-5 ovarian, 102%; with OVCAR-4 ovarian, 77.2%; in the assay on SK-OV-3 ovarian, 71.1%. For the same molecule, the growth in the assay on IGROV1 ovarian is 82%; in the assay on OVCAR-3 ovarian, 121%; with HS 578T breast, 89.8%; with NCI/ADR-RES ovarian it was 100%; with T-47D breast it was 51%; with BT-549 breast, 60.5%. The growth is 92.2% with MDA-MB-435 melanoma; 103% with SW-620 colon; 70.4% in the assay on HCT-116 colon; 94.9% in the assay on HCC-2998 colon; 96.3% in the assay on KM12 colon; 33.9% in the assay with MDA-MB-468 breast.
`CC(=O)c1cc(C(=O)c2ccccc2)n2c1ccc1ccccc12`: the growth with SR leukemia is 81.4%; with RPMI-8226 leukemia it was 95.6%; in the assay with OVCAR-8 ovarian, 99%; with OVCAR-5 ovarian, 103%; in the assay with OVCAR-4 ovarian, 102%; with SK-OV-3 ovarian, 85.8%. In addition, the growth in the assay on IGROV1 ovarian is 88.6%; in the assay on OVCAR-3 ovarian, 112%; in the assay on HS 578T breast it was 94.1%; with NCI/ADR-RES ovarian, 101%; in the assay with T-47D breast, 83.5%; in the assay on BT-549 breast, 73%. The growth was 108% in the assay with MDA-MB-435 melanoma; 99.3% in the assay with SW-620 colon; 82.4% in the assay on HCT-116 colon; 121% in the assay with HCC-2998 colon; 83.1% in the assay on KM12 colon; 93.9% in the assay with MDA-MB-468 breast.

The values above are taken from PubChem BioAssay (NCI).
